The source of these data is PubChem BioAssay.

Test [1] in a line: antimalarial activity against Dd2 strain (AID 2302;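 active = growth inhibition above 50% at the single 2 µM test dose, taken to imply half-maximal potency below 2 µM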;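 note: 0% = DMSO untreated growth and 100% = chloroquine plus artemisinin killed control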). The settings on record: P. falciparum Dd2 in RBCs, LDH growth readout, 72 h; at 2 µM; stronger effect = higher value.
Test [2] is described as follows: human hepatoma cell viability loss – ATP luminescence, cytotoxicity control for P. falciparum antimalarial project, primary screen (AID 2303;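 active = inhibition above 50%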;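 note: 0% = DMSO wells and 100% = digitonin-killed cells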). The settings on record: HepG2 viability, 24-48 h, at 10 µM, stronger effect = higher value.
Test [3] concerns the target L-lactate dehydrogenase (Plasmodium falciparum (isolate CDC / Honduras)) (UniProt Q27743). In words: PfLDH activity inhibition – cell lysate, 3D7 strain, counter-screen for P. falciparum growth inhibition project (AID 2304).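 Note: 0% = vehicle and 100% = reference inhibitor.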 The settings on record: P. falciparum 3D7 crude extract, LDH APAD/NBT absorbance; at 2 µM; stronger effect = higher value.
Test [4] can be described thus: inhibition of 3D7 malaria parasite growth – strain 3D7 (AID 2306).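 Note: 0% = DMSO wells and 100% = chloroquine plus artemisinin control wells.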 To be noted: P. falciparum 3D7 erythrocytic growth, LDH absorbance, 72 h; at 2 µM; stronger effect = higher value.
Test [5] addresses Calcium-dependent protein kinase 1 (Plasmodium falciparum (isolate 3D7)) (UniProt P62344). In words: PfCDPK1 kinase inhibitors, biochemical, TCAMS library (AID 1159585; cut-off not given, nearly all actives have IC50 up to about 0.98 µM;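 note: inhibitors leave more ATP so luminescence rises with inhibition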). The settings on record: recombinant PfCDPK1, Kinase-Glo ATP depletion luminescence.
Test [6] deals with Plasmodium falciparum protein kinase 6 (PK6, PF3D7_1337100) (UniProt Q8IDW1). In words: PfPK6 kinase inhibitors, biochemical, TCAMS library (AID 1159586). The settings on record: recombinant PfPK6, Kinase-Glo ATP depletion luminescence. On the technique in general: Kinase-Glo reads ATP consumption through a luciferase reaction.
Test [7] concerns the target Protein kinase 7 (PK7), Plasmodium falciparum 3D7 (PF3D7_0213400) (UniProt Q7YTF7). Description: inhibition of Plasmodium PK7 catalytic activity – biochemical, TCAMS antimalarial set, Kinase-Glo luminescence (AID 1159587). To be noted: recombinant PfPK7, Kinase-Glo ATP depletion luminescence.
Test [8] addresses Calcium-dependent protein kinase 4 (Plasmodium falciparum (isolate 3D7)) (UniProt Q8IBS5). In words: PfCDPK4 kinase inhibitors, biochemical, TCAMS library (AID 1159588; cut-off not given, nearly all actives have IC50 up to about 0.91 µM). To be noted: recombinant PfCDPK4, Kinase-Glo ATP depletion luminescence.

Molecules are shown by their SMILES. A number with no mark means an inactive call. For some assays here: Entries with a potency or affinity are not part of this list. Activity calls are given as the source filed them. Unless noted, the rule behind the calls is not given here.

Chain of Calcium-dependent protein kinase 4 (Plasmodium falciparum (isolate 3D7)) (Q8IBS5 whole entry, looked up): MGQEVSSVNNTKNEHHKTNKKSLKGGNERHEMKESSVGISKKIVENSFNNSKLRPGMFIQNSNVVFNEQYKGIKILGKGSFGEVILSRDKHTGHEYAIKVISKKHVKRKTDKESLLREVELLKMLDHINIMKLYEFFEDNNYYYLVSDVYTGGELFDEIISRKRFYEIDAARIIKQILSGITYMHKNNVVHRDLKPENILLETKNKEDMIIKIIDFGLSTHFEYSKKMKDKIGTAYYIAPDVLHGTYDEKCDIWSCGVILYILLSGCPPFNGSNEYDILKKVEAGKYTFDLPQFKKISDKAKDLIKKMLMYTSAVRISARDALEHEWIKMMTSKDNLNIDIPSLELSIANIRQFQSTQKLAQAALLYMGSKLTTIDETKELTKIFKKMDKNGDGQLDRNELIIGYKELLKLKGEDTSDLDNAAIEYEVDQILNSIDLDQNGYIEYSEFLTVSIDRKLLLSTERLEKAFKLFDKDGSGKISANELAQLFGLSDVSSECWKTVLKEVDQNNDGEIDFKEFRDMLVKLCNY
Chain of Calcium-dependent protein kinase 1 (Plasmodium falciparum (isolate 3D7)) (P62344 whole entry, looked up): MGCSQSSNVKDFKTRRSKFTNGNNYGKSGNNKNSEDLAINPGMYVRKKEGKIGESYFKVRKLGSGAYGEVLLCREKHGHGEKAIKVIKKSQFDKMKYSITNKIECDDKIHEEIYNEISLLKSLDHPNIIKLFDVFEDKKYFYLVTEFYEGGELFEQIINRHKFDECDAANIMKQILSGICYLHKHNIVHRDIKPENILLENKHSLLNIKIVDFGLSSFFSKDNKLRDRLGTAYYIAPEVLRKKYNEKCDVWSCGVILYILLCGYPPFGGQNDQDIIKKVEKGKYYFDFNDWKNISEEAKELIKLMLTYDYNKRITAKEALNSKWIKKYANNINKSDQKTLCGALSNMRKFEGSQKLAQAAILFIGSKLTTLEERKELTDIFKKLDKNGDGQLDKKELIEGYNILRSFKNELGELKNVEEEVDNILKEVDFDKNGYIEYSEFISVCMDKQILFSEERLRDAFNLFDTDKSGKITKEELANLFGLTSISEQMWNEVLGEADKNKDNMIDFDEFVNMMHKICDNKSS
Chain of L-lactate dehydrogenase (Plasmodium falciparum (isolate CDC / Honduras)) (Q27743 whole entry, looked up): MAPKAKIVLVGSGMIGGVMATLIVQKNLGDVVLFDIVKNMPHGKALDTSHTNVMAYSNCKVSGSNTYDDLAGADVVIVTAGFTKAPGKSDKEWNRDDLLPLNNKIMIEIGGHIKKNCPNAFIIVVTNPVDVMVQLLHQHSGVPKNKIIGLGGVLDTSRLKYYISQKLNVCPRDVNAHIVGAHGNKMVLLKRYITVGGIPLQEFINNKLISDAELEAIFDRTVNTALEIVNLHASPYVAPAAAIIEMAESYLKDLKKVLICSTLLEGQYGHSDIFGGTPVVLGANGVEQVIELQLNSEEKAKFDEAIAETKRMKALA
Chain of Plasmodium falciparum protein kinase 6 (PK6, PF3D7_1337100) (Q8IDW1 1-305): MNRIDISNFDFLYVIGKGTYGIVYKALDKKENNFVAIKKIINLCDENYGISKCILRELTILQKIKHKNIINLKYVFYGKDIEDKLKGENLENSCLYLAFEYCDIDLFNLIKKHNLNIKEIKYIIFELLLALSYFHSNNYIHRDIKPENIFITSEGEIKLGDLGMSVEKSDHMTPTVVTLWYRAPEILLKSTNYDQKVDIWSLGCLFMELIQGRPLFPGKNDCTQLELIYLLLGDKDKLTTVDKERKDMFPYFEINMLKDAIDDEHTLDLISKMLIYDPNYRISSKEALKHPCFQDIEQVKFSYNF
Chain of Protein kinase 7 (PK7), Plasmodium falciparum 3D7 (PF3D7_0213400) (Q7YTF7 1-343): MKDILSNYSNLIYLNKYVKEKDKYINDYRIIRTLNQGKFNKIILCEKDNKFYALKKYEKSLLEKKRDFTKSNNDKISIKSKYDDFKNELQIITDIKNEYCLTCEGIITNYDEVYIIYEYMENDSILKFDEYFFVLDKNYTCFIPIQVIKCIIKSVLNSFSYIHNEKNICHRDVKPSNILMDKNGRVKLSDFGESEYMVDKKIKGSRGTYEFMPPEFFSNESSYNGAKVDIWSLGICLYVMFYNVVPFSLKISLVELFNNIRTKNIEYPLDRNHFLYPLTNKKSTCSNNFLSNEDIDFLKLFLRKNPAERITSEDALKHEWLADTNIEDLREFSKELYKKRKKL

The inhibition is the drop in the measured response relative to a control, in per cent. Take `CC(CNC(=O)c1cc2c(Cl)cc(Cl)cc2[nH]1)CNc1cc(=O)c2ccccc2[nH]1` (configuration not stated): the growth inhibition in test [1] was 11%; in test [4], 97% (active). Besides, the inhibition in test [2] was 11%; in test [3], 5%. For the same molecule, the result in test [5], in test [6], in test [7] and in test [8] was inactive.

On to `O=C(Nc1cc(Cl)c(Cl)cc1NC(=O)c1cccc(-c2ccccc2)c1O)c1cccc(-c2ccccc2)c1O`, for which the growth inhibition in test [1] and in test [4] was 100% (active) each time. For the same molecule, the inhibition in test [2] was 79% (active); in test [3], 2%. For the same molecule, the result in test [5], in test [6], in test [7] and in test [8] was inactive.

On to `COc1ccccc1NC(=O)c1cc(C(=O)c2cc(Cl)ccc2O)cn(-c2ccccc2OC)c1=O`, for which the growth inhibition in test [1] is 31%; in test [4] it was 92% (active). Besides, the inhibition was 9% in test [2] and 7% in test [3]. Further, the result in test [5], in test [6], in test [7] and in test [8] was inactive.

As for `Cc1ccc(CN2CCN(Cc3cccc(NC(=O)c4cccs4)c3)CC2)cc1C`, the values for the growth inhibition in test [1] and in test [4] were 68% (active) and 96% (active), respectively. Besides, the inhibition is 41% in test [2] and 2% in test [3]. Further, the outcome in test [5], in test [6], in test [7] and in test [8] was inactive.

In the case of `CNCCNCc1ccc(-c2cccc(-c3nc4ccc(C(F)(F)F)cc4[nH]3)c2)cc1`, the growth inhibition in test [1] was 77% (active); in test [4] it was 98% (active). Besides, the inhibition is 27% in test [2] and 1% in test [3]. The outcome in test [5], in test [6], in test [7] and in test [8] was inactive.

As to `COc1ccc2nccc([C@@H](O)CN3CCC(NCc4ccc5nnsc5c4)CC3)c2c1`, the values for the growth inhibition in test [1] and in test [4] were 0% and 99% (active), respectively. For the same molecule, the inhibition in test [2] was 16%; in test [3], 5%. Moreover, the outcome in test [5], in test [6], in test [7] and in test [8] was inactive.

As to `O=C(Nc1cccc(C(F)(F)F)c1)N1CCOC(CCN2CCC3(CCc4ccccc43)CC2)(c2ccc(Cl)c(Cl)c2)C1` (configuration not stated), the growth inhibition in test [1] is 70% (active); in test [4] it was 99% (active). Besides, the results for the inhibition in test [2] and in test [3] were 31% and 0%, respectively. The result in test [5], in test [6], in test [7] and in test [8] was inactive.

With `CCCn1c(Sc2ccc(C#N)c([N+](=O)[O-])c2)nnc1-c1cc(OC)cc(OC)c1`, the growth inhibition in test [1] was 79% (active); in test [4], 98% (active). In addition, the values for the inhibition in test [2] and in test [3] were 24% and 6%, respectively. In addition, the result in test [5], in test [6], in test [7] and in test [8] was inactive.

As to `O=C(c1ccc(Cl)cc1)N1CCOC(CCN2CCC(c3ccccc3)CC2)(c2ccc(Cl)c(Cl)c2)C1` (configuration not stated), the growth inhibition in test [1] is 68% (active); in test [4], 98% (active). Besides, the inhibition in test [2] is 19%; in test [3], 3%. Further, the result in test [5], in test [6], in test [7] and in test [8] was inactive.

`O=C(Nc1ccc(-c2cccc(-c3nc4ccc(C(F)(F)F)cc4[nH]3)c2)cc1)c1cccnc1`: the growth inhibition in test [1] was 24%; in test [4], 100% (active). Also, the inhibition was 74% (active) in test [2] and -5% in test [3]. Further, the result in test [5], in test [6], in test [7] and in test [8] was inactive.

On to `Cc1ccc2c(NN=Cc3cccc(F)c3)cc(C)nc2c1`, for which the growth inhibition in test [1] is 66% (active); in test [4] it was 96% (active). Besides, the inhibition in test [2] was 34%; in test [3], -2%. The outcome in test [5], in test [6], in test [7] and in test [8] was inactive.

For `COc1ccc2nccc([C@@H](O)CN3CCC(NCc4ccc5c(c4)nnn5C(C)C)CC3)c2c1`, the growth inhibition in test [1] was 40%; in test [4], 100% (active). Further, the figures for the inhibition in test [2] and in test [3] were 15% and 0%, respectively. Besides, the result in test [5], in test [6], in test [7] and in test [8] was inactive.

For `O=C(C=Cc1ccc(C(=O)Nc2ccc(C3=NCCN3)cc2)cc1)Nc1ccc(C2=NCCN2)cc1`, the growth inhibition in test [1] was 101% (active); in test [4], 97% (active). In addition, the inhibition in test [2] is -7%; in test [3], 3%. Also, the outcome in test [5], in test [6], in test [7] and in test [8] was inactive.

As to `CCCCCN1CCCC1CNS(=O)(=O)c1ccc(C(=O)Nc2cccc(C(F)(F)F)c2)cc1` (configuration not stated), the figures for the growth inhibition in test [1] and in test [4] were -1% and 95% (active), respectively. Moreover, the results for the inhibition in test [2] and in test [3] were 16% and -4%, respectively. Also, the result in test [5], in test [6], in test [7] and in test [8] was inactive.

As to `COc1ccc(NC(=O)C2CCN(CCCCCNC(=O)/C=C/c3ccc(Cl)c(Cl)c3)CC2)cc1`, the figures for the growth inhibition in test [1] and in test [4] were -4% and 98% (active), respectively. Moreover, the inhibition in test [2] is 26%; in test [3] it was 6%. Further, the result in test [5], in test [6], in test [7] and in test [8] was inactive.

As to `Cn1ccnc1S(=O)(=O)CCNCc1ccc(-c2ccc3ncnc(Nc4ccc(OCc5cccc(F)c5)c(Cl)c4)c3c2)o1`, the growth inhibition in test [1] is 94% (active); in test [4] it was 101% (active). In addition, the inhibition in test [2] is -2%; in test [3] it was -3%. Moreover, the result in test [5], in test [6], in test [7] and in test [8] was inactive.

Take `COc1cccc(CNC(=O)c2cnc(N3CCN(c4ccncc4)CC3)c(Cl)c2)c1`: the figures for the growth inhibition in test [1] and in test [4] were 12% and 89% (active), respectively. For the same molecule, the inhibition was 25% in test [2] and 5% in test [3]. For the same molecule, the outcome in test [5], in test [6], in test [7] and in test [8] was inactive.

`CN1CCC(C(=O)Nc2ccc(-c3cccc(-c4nc5ccc(C(F)(F)F)cc5[nH]4)c3)cc2)CC1`: the values for the growth inhibition in test [1] and in test [4] were 97% (active) and 100% (active), respectively. Moreover, the inhibition in test [2] was 28%; in test [3], 0%. Besides, the result in test [5], in test [6], in test [7] and in test [8] was inactive.

As to `COc1cccc(-c2ccc3ccnc(N)c3c2)c1`, the growth inhibition in test [1] was 93% (active); in test [4], 101% (active). For the same molecule, the inhibition in test [2] was 40%; in test [3] it was 0%. The outcome in test [5], in test [6], in test [7] and in test [8] was inactive.
